About 410 targets per protein were measured; listed, in parts, are those with the strongest signals and a random draw of the rest.
Legend:
Test in all cases: glycan array binding signal (z-score within array); higher = stronger binding
Conditions in all cases: glycan notation: IUPAC condensed, linker removed
GalNAc(a1-3)Gal = molecular target: GalNAc(a1-3)Gal
Summary of the method: (§1)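 Columns mapping to the same glycan were averaged after glycan names were converted to IUPAC-condensed notation. The data come from 3228 arrays in the Consortium for Functional Glycomics database, limited to those with an available protein sequence. Binding is reported as a within-array Z-score averaged across arrays of one protein sequence and across linkers.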

GalNAc(a1-3)GalNAc = molecular target: GalNAc(a1-3)GalNAc
Summary of the method: as §1

[1] = molecular target: GalNAc(a1-3)GalNAc(a1-3)Gal(a1-4)Gal(b1-4)GlcNAc
Summary of the method: as §1

[2] = molecular target: GalNAc(a1-3)GalNAc(b1-3)Gal(a1-4)Gal(b1-4)GlcNAc
Summary of the method: as §1

Glc(b1-4)Glc = molecular target: Glc(b1-4)Glc
Summary of the method: as §1

Glc(b1-6)Glc = molecular target: Glc(b1-6)Glc
Summary of the method: as §1

GlcA(b1-3)Gal = molecular target: GlcA(b1-3)Gal
Summary of the method: as §1

[3] = molecular target: GlcA3S(b1-3)Gal(b1-4)GlcNAc(b1-3)Gal(b1-4)Glc
Summary of the method: as §1

[4] = molecular target: GlcNAc(a1-3)Gal(b1-4)GlcNAc
Summary of the method: as §1

[5] = molecular target: GlcNAc(a1-4)Gal(b1-4)GalNAc
Summary of the method: as §1

[6] = molecular target: GlcNAc(a1-4)Gal(b1-4)GlcNAc(b1-3)Gal(b1-4)GlcNAc
Summary of the method: as §1

[7] = molecular target: GlcNAc(a1-4)Gal(b1-4)GlcNAc(b1-3)Gal(b1-4)GlcNAc(b1-3)Gal(b1-4)GlcNAc
Summary of the method: as §1

[8] = molecular target: GlcNAc(b1-2)[GlcNAc(b1-4)]Man(a1-3)[GlcNAc(b1-4)][GlcNAc(b1-2)[GlcNAc(b1-6)]Man(a1-6)]Man(b1-4)GlcNAc(b1-4)[Fuc(a1-6)]GlcNAc
Summary of the method: as §1

[9] = molecular target: GlcNAc(b1-2)[GlcNAc(b1-6)]Man(a1-6)[GlcNAc(b1-2)Man(a1-3)][GlcNAc(b1-4)]Man(b1-4)GlcNAc(b1-4)GlcNAc
Summary of the method: as §1

[10] = molecular target: GlcNAc(b1-3)Gal(b1-4)GlcNAc(b1-3)Gal(b1-4)GlcNAc(b1-2)Man(a1-3)[GlcNAc(b1-3)Gal(b1-4)GlcNAc(b1-3)Gal(b1-4)GlcNAc(b1-2)Man(a1-6)]Man(b1-4)GlcNAc(b1-4)[Fuc(a1-6)]GlcNAc
Summary of the method: as §1

[11] = molecular target: GlcNAc(b1-3)Gal(b1-4)GlcNAc(b1-3)Gal(b1-4)GlcNAc(b1-3)Gal(b1-4)GlcNAc(b1-2)Man(a1-3)[GlcNAc(b1-3)Gal(b1-4)GlcNAc(b1-3)Gal(b1-4)GlcNAc(b1-3)Gal(b1-4)GlcNAc(b1-2)Man(a1-6)]Man(b1-4)GlcNAc(b1-4)GlcNAc
Summary of the method: as §1

[12] = molecular target: GlcNAc(b1-3)Gal(b1-4)GlcNAc(b1-3)Gal(b1-4)GlcNAc(b1-3)Gal(b1-4)GlcNAc(b1-2)Man(a1-3)[GlcNAc(b1-3)Gal(b1-4)GlcNAc(b1-3)Gal(b1-4)GlcNAc(b1-3)Gal(b1-4)GlcNAc(b1-2)Man(a1-6)]Man(b1-4)GlcNAc(b1-4)[Fuc(a1-6)]GlcNAc
Summary of the method: as §1

Kdn(a2-3)Gal(b1-4)GlcNAc = molecular target: Kdn(a2-3)Gal(b1-4)GlcNAc
Summary of the method: as §1

[13] = molecular target: Neu5Ac(a2-3)Gal(b1-3)GalNAc(b1-3)Gal(a1-4)Gal(b1-4)Glc
Summary of the method: as §1

[14] = molecular target: Neu5Ac(a2-3)Gal(b1-3)GalNAc(b1-4)[Neu5Ac(a2-8)Neu5Ac(a2-3)]Gal(b1-4)Glc
Summary of the method: as §1

[15] = molecular target: Neu5Ac(a2-3)Gal(b1-3)[Fuc(a1-4)]GlcNAc(b1-3)Gal(b1-4)[Fuc(a1-3)]GlcNAc
Summary of the method: as §1

[16] = molecular target: Neu5Ac(a2-3)Gal(b1-4)GlcNAc(b1-3)Gal(b1-4)GlcNAc
Summary of the method: as §1

[17] = molecular target: Neu5Ac(a2-3)Gal(b1-4)GlcNAc(b1-3)Gal(b1-4)GlcNAc(b1-3)Gal(b1-4)GlcNAc
Summary of the method: as §1

[18] = molecular target: Neu5Ac(a2-3)Gal6S(b1-4)GlcNAc
Summary of the method: as §1

[19] = molecular target: Neu5Ac(a2-6)Gal(b1-4)GlcNAc(b1-2)Man(a1-3)[Gal(b1-4)GlcNAc(b1-2)Man(a1-6)]Man(b1-4)GlcNAc(b1-4)GlcNAc
Summary of the method: as §1

[20] = molecular target: Neu5Ac(a2-6)Gal(b1-4)GlcNAc(b1-3)Gal(b1-4)GlcNAc(b1-3)Gal(b1-4)GlcNAc(b1-2)Man(a1-3)[Neu5Ac(a2-6)Gal(b1-4)GlcNAc(b1-3)Gal(b1-4)GlcNAc(b1-3)Gal(b1-4)GlcNAc(b1-2)Man(a1-6)]GalNAc
Summary of the method: as §1

[21] = molecular target: Neu5Ac(a2-6)Gal(b1-4)GlcNAc(b1-3)Gal(b1-4)[Fuc(a1-3)]GlcNAc(b1-3)Gal(b1-4)[Fuc(a1-3)]GlcNAc
Summary of the method: as §1

Neu5Ac(b2-6)GalNAc = molecular target: Neu5Ac(b2-6)GalNAc
Summary of the method: as §1

[22] = molecular target: Neu5Ac9Ac(a2-6)Gal(b1-4)GlcNAc
Summary of the method: as §1

B1: HPA (Helix pomatia), Q575S3 (protein)
chain: MWAHLTGLLLICALSLSAAQRAQTGEIDCGSDSSWPKDPSDNPNRDNTREIVKHVTFSPQFCREPKVILSVTTLDAEHTKNLRYEARLKSVSPSGLSASCYSWHDGTIYRMKLSWLAVED
glycan array binding signal (z-score) (GalNAc(a1-3)Gal): 4.18 | glycan array binding signal (z-score) (GalNAc(a1-3)GalNAc): 4.53 | glycan array binding signal (z-score) [1]: 5.04 | glycan array binding signal (z-score) [2]: 5.7 | glycan array binding signal (z-score) (Glc(b1-4)Glc): -0.26 | glycan array binding signal (z-score) (Glc(b1-6)Glc): -0.266 | glycan array binding signal (z-score) (GlcA(b1-3)Gal): -0.262 | glycan array binding signal (z-score) [3]: -0.256 | glycan array binding signal (z-score) [4]: 4.69 | glycan array binding signal (z-score) [5]: 1.46 | glycan array binding signal (z-score) [6]: 4.37 | glycan array binding signal (z-score) [7]: 4.21 | glycan array binding signal (z-score) [8]: 0.175 | glycan array binding signal (z-score) [9]: -0.24 | glycan array binding signal (z-score) [10]: -0.243 | glycan array binding signal (z-score) [11]: -0.257 | glycan array binding signal (z-score) [12]: -0.241 | glycan array binding signal (z-score) (Kdn(a2-3)Gal(b1-4)GlcNAc): -0.262 | glycan array binding signal (z-score) [13]: -0.243 | glycan array binding signal (z-score) [14]: -0.245 | glycan array binding signal (z-score) [15]: -0.209 | glycan array binding signal (z-score) [16]: -0.267 | glycan array binding signal (z-score) [17]: -0.265 | glycan array binding signal (z-score) [18]: -0.273 | glycan array binding signal (z-score) [19]: -0.261 | glycan array binding signal (z-score) [20]: -0.164 | glycan array binding signal (z-score) [21]: -0.253 | glycan array binding signal (z-score) (Neu5Ac(b2-6)GalNAc): -0.269 | glycan array binding signal (z-score) [22]: -0.274

Source: the supplement of paper PMC8728848
